SENP6 block: inhibitors of human SENP6 protease | Q9GZR1 | Recombinant SENP6 catalytic domain, aminoluciferin luminescence | inhibition, % at 10 µM | actives 1.8% (n = 330,000) | AID 2599;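 active means inhibition above about 50% at the single tested dose, limit read from the data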
HSP90 refold inh: inhibitors of HSP90 luciferase refolding in rabbit reticulocyte lysate. luciferase refolding luminescence, 3 h. inhibition, % at 5.6 µM. actives 0.91% (n = 290,000). AID 1789;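 active means inhibition above the screen-wide mean plus 3 SD, computed separately per campaign, cut at about 16% in these data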;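 further: inhibitors lower the luminescence because luciferase stays unfolded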
SENP8 block-1: SENP8 protease inhibition | purified SENP8, Z-RLRGG-aminoluciferin cleavage, luminescence | actives 1.2% (n = 330,000) | Q96LD8 | inhibition, % at 10 µM; in the data active means inhibition above about 50%
Target sequence (Q96LD8 whole entry, looked up): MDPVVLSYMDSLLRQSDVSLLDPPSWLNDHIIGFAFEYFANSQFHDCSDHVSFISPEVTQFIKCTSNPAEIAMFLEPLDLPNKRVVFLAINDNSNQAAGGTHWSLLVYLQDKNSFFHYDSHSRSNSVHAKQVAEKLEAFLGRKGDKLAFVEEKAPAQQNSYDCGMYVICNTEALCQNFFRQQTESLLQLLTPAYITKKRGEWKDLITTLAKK
SENP7 block: inhibitors of human SENP7 protease; recombinant SENP7, Z-RLRGG-aminoluciferin luminescence, 40 min; inhibition, % at 5 µM; actives 1.5% (n = 330,000);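 active means inhibition above about 50% at the single test dose, limit read from the data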
Target sequence (Q9BQF6 706-1050 limits assumed): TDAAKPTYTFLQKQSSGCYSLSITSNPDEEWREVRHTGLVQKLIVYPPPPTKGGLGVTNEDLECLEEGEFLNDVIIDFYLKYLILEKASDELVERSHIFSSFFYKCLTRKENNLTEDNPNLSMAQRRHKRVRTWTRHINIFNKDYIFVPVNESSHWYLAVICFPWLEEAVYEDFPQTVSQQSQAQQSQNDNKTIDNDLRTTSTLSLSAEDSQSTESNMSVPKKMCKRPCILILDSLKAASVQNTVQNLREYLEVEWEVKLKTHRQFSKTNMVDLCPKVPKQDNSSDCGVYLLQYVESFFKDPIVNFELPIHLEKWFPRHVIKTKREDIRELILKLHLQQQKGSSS
SENP8 block-2: inhibitors of human SENP8 protease | Q96LD8 | recombinant SENP8, Nedd8 substrate fluorescence | inhibition, % at 20 µM | actives 0.64% (n = 360,000) | AID 602440; in the data active means inhibition mostly above about 40%, no sharp cut-off; inactive means mostly below about 27%
SENP8 conf: confirmation of human SENP8 protease inhibitors; shares compounds with SENP7 block; Recombinant SENP8, Z-RLRGG-aminoluciferin luminescence, 60 min; inhibition, % at 12.5 µM; actives 40% (n = 6,200);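 active means mean inhibition across replicates above about 50%, limit read from the data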
SENP6 confirm: human SENP6 inhibition, confirmed; shares compounds with SENP7 block; recombinant SENP6, Z-RLRGG-aminoluciferin luminescence; inhibition, % at 12.5 µM; actives 58% (n = 6,200); AID 488915
SENP7 conf: human SENP7 inhibition, confirmed; actives 69% (n = 6,200); shares compounds with SENP7 block; inhibition, % at 12.5 µM; recombinant SENP7, Z-RLRGG-aminoluciferin luminescence, 40 min
Casp3 select: inhibits human caspase-3 in SENP selectivity test | actives 60% (n = 6,200) | AID 488918 | shares compounds with SENP7 block | purified caspase-3, Z-DEVD-aminoluciferin luminescence, 60 min | inhibition, % at 12.5 µM;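 active means mean inhibition above about 50%, limit read from the data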
Luc interf: counter-screen for SENP inhibitors: luminescence interference | shares compounds with SENP7 block | Pre-incubated SENP8/Z-RLRGG-aminoluciferin, luciferase luminescence interference | inhibition, % at 12.5 µM | actives 39% (n = 6,200) | AID 488919;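 active means mean inhibition above about 50% when retested at one dose, limit read from the data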
Of the large screens only hits and unclear results are named; the others gave an inactive call (follow-up assays come after a bar, where shown). A selection: hits, their analogues and other compounds. The true share with any hit is near 2.7%.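 How the source made its calls, unless noted: active means mean inhibition above about 50% in the one-dose retest (limit read from the data); inactive means the rest.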

Cn1c(=O)n(C)c2cc(NC(=O)c3ccc(F)cc3)ccc21	none
COc1ccc(OCCOC(=O)c2ccc(-n3cnnn3)cc2)cc1	none
C=CCn1c(SCC(=O)N2CCCCC2)nnc1-c1ccncc1	none
COc1ccc(N(CC(=O)NCCSc2ccccn2)S(=O)(=O)c2ccc(C)cc2)cc1OC	none
N#CC1=C(N)Oc2c(ccc3ccccc23)C1c1ccsc1 (stereo not drawn)	SENP6 block 62 | SENP8 conf inactive | SENP6 confirm inactive | SENP7 conf inactive | Casp3 select inactive | Luc interf inactive
O=C(Nc1ccccc1)C(=O)Nc1cccnc1	SENP6 block 76.4, HSP90 refold inh 16.3, SENP8 block-1 68.8, SENP7 block 85.8 | SENP8 conf inactive | SENP6 confirm inactive | SENP7 conf 67.4 | Casp3 select 73.3 | Luc interf inactive
COc1ccc2c(c1)CC/C2=N\OC(=O)c1ccccc1C	SENP6 block 78.7, SENP8 block-1 72.8, SENP7 block 79.8 | SENP8 conf inactive | SENP6 confirm 82.0 | SENP7 conf 82.9 | Casp3 select 71.6 | Luc interf inactive
CCC(=O)Nc1ccc(OCc2nc3ccccc3s2)cc1	SENP8 block-1 76, SENP7 block 75 | SENP8 conf inactive | SENP6 confirm 80 | SENP7 conf 96 | Casp3 select 75 | Luc interf inactive
CCN1CCN(C2=C(NS(=O)(=O)c3ccc(NC(C)=O)cc3)C(=O)c3ccccc3C2=O)CC1	SENP6 block 51.9, SENP8 block-2 62.9 | SENP8 conf inactive | SENP6 confirm inactive | SENP7 conf inactive | Casp3 select inactive | Luc interf inactive
O=[N+]([O-])c1ccc2cn(-c3ccccc3)nc2c1	SENP8 block-1 60, SENP7 block 81 | SENP8 conf inactive | SENP6 confirm 70 | SENP7 conf 92 | Casp3 select 69 | Luc interf inactive
O=C(NCCCc1ccccc1)c1cccc(NC(=O)C2CCCCC2)c1	none (no result: SENP6 block, HSP90 refold inh, SENP8 block-1, SENP7 block)
CCN1CCN(C2=C(NS(=O)(=O)c3ccc(C)cc3)C(=O)c3ccccc3C2=O)CC1	SENP6 block 51.9, SENP8 block-2 42.9 | SENP8 conf inactive | SENP6 confirm inactive | SENP7 conf inactive | Casp3 select inactive | Luc interf inactive
CCCCCCCCCC1NC(C(=O)O)Cc2c1[nH]c1ccccc21 (stereo not drawn)	none (no result: SENP6 block, HSP90 refold inh, SENP8 block-1, SENP7 block)
O=C(NC(c1ccccc1)c1ccsc1)C1CCN(Cc2ccc(Cl)c(Cl)c2)CC1 (stereo not drawn)	none (no result: SENP6 block, HSP90 refold inh, SENP8 block-1, SENP7 block)
COc1cc(NC(=O)/C=C/c2ccccc2[N+](=O)[O-])cc(OC)c1	SENP6 block 73, SENP8 block-1 55, SENP7 block 63 | SENP8 conf inactive | SENP6 confirm inactive | SENP7 conf inactive | Casp3 select inactive | Luc interf inactive
C[n+]1ccc(/C=C/c2c[nH]c3ccc(F)cc23)cc1	none
CCOC(=O)N1CCN(C(=O)Nc2cccc3ccccc23)CC1	SENP6 block 52 | SENP8 conf inactive | SENP6 confirm inactive | SENP7 conf inactive | Casp3 select inactive | Luc interf inactive
COc1cccc(C(=O)/C=C2\Sc3ccccc3N2C)c1	SENP8 block-1 59.8 | SENP8 conf inactive | SENP6 confirm 73.3 | SENP7 conf 92.6 | Casp3 select 73.3 | Luc interf inactive
CCCC1CCC(c2ccc(OCC)cc2)=CC1=O (stereo not drawn)	SENP6 block 65 | SENP8 conf inactive | SENP6 confirm inactive | SENP7 conf 71 | Casp3 select inactive | Luc interf inactive
C1=CC2=NC34CCCCC3CC3=C(CCCC3)N4C2=CC1=NC1CCCCC1 (stereo not drawn)	SENP6 block 51 (no result: HSP90 refold inh) | SENP8 conf inactive | SENP6 confirm inactive | SENP7 conf inactive | Casp3 select inactive | Luc interf inactive
N/C(=N\OC(=O)/C=C/c1ccccc1)c1ccncc1	none
CN(c1ccc(C(=O)NCCc2ccccc2)cc1)S(C)(=O)=O	SENP7 block 55 | SENP8 conf inactive | SENP6 confirm inactive | SENP7 conf 56 | Casp3 select 69 | Luc interf inactive
Cc1cc[n+](CC(=O)c2cccc([N+](=O)[O-])c2)c2ccccc12	none
O=C(/C=C/c1ccccc1[N+](=O)[O-])Nc1ccccc1	SENP6 block 90, SENP8 block-1 81, SENP7 block 87 | SENP8 conf 83 | SENP6 confirm 82 | SENP7 conf 94 | Casp3 select 81 | Luc interf 81
Cc1[nH]n(-c2ccc([N+](=O)[O-])cc2)c(=O)c1/C=N/N1CCOCC1	SENP6 block 78, SENP7 block 58 | SENP8 conf inactive | SENP6 confirm inactive | SENP7 conf inactive | Casp3 select inactive | Luc interf inactive
CC1CCN(C(=O)C2CCCN2S(=O)(=O)c2ccc(Cl)cc2)CC1 (stereo not drawn)	none
CC(=O)/C(N=Nc1ccc(C(=O)O)cc1[N+](=O)[O-])=C(\C)O	SENP8 block-1 51, SENP7 block 59 | SENP8 conf 54 | SENP6 confirm 51 | SENP7 conf 84 | Casp3 select 92 | Luc interf 64
COc1cc(OC)cc(C(=O)c2c(C)c(C#N)c3ccccn23)c1	none
COc1ccc(CCNC(=O)CNC(=O)Cn2cnc3sc(C)c(C)c3c2=O)cc1OC	none
COc1ccccc1CN=c1c([N+](=O)[O-])nn(-c2ccc3c(c2)OCCO3)n1O	SENP7 block 59.1 | SENP8 conf inactive | SENP6 confirm inactive | SENP7 conf inactive | Casp3 select inactive | Luc interf inactive
COc1ccc(OC(=O)COc2ccccc2C)cc1	none (no result: HSP90 refold inh)
Cc1ccc(O)c(CNc2cccc3cccnc23)c1	SENP8 block-1 84, SENP7 block 65 | SENP8 conf inactive | SENP6 confirm inactive | SENP7 conf inactive | Casp3 select inactive | Luc interf inactive
Cc1ccnc(NC(=O)c2cccs2)c1	SENP6 block 54, SENP7 block 57 | SENP8 conf 51 | SENP6 confirm 51 | SENP7 conf 84 | Casp3 select 86 | Luc interf 62
COc1ccc(C(=O)N2CCN(S(=O)(=O)c3ccc(Cl)cc3)CC2)cc1S(=O)(=O)N1CCOCC1	none (no result: SENP6 block, HSP90 refold inh, SENP8 block-1, SENP7 block)
COC(=O)c1c(NC(=O)c2cccs2)sc2c1CCC(C)C2 (stereo not drawn)	none
O=C(COc1ccc(Br)cc1CO)Nc1ccc(S(=O)(=O)N2CCCC2)cc1	none (no result: HSP90 refold inh)
Brc1c(-c2ccccc2)nc2n1Cc1ccccc1-2	SENP6 block 74.9, SENP8 block-1 51.0 | SENP8 conf inactive | SENP6 confirm 65.3 | SENP7 conf 72.1 | Casp3 select inactive | Luc interf inactive
Cc1cc(N/N=C/c2ccc3c(c2)OCO3)nc2ccccc12	SENP6 block 59, SENP7 block 70 | SENP8 conf inactive | SENP6 confirm 68 | SENP7 conf 88 | Casp3 select inactive | Luc interf inactive
O=C(CN(C(=O)c1csnn1)c1ccccc1Cl)NC1CCCCC1	none

Screening results from PubChem.
